From PubChem BioAssay (NCATS)
Inconclusive results are not listed. Where a call stands in place of a potency, no number is given. The source made the active and inactive calls. The call rests on the fitted dose curve; in most records, active means well fitted inhibition curve with a large enough effect; inconclusive means small, poorly fitted or top-dose-only effect; inactive means no such curve, though single readings can be large or run the other way.

Experiment: P-glycoprotein substrates identified in KB-3-1 adenocarcinoma cell line, qHTS therapeutic library screen (AID 1346986); further: nearly all actives have a fitted effect of over 60% in size;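 further: potency is for cytotoxicity meaning loss of cell viability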
Conditions: KB-3-1 parental cells viability, CellTiter-Glo, 72 h; series mostly up to 44.5 µM
Method in brief: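 Dose-response cytotoxicity, KB-3-1 vs P-gp-high KB-8-5-11, no colchicine in assay medium. Read: CellTiter-Glo at 72 h.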
Potency means the concentration at half of the fitted maximal effect.

Structure (SMILES) | Potency | outcome
C=CCCN1CCC2(CC1)CN(C(=O)c1c(F)cccc1F)c1ccc(Cl)cc12 | inactive | –
COc1cc2c(cc1O)C1(Cc3ccc4c(c3C1O)OCO4)[N+](C)([O-])CC2 (centres undefined) | inactive | –
CC(C)n1nc(C#Cc2ccccc2)c2c(N)ncnc21 | 14.6 µM (active) | –
CC1OC(=O)C[C@@H]2C(C(=O)O)=CO[C@@H](O[C@H]3O[C@H](CO)[C@@H](O)[C@H](O)[C@H]3O)[C@H]12 (some centres undefined) | inactive | –
N#Cc1ccnc(Nc2cc(C3CCN(C4COC4)CC3)cc(N3CCC(F)(F)C3)n2)c1 | 6.51 µM (active) | –
C=C1C(OC2OC(CO)C(O)C(O)C2O)CC2C(C)(C)C(O)CCC2(C)C1CC/C(C)=C\COC(=O)CC(=O)O (centres undefined) | inactive | –
CO[C@H]1O[C@@H]2O[C@@]3(C)CCC4[C@H](C)CCC([C@H]1C)[C@]42OO3 (some centres undefined) | inactive | –
O=C(O)c1cc(N(Cc2ccc(C3CCCCC3)cc2)C(=O)c2ccc(Oc3ccccc3)cc2)ccc1O | inactive | –
CC(=O)OCC(=O)[C@@]12O[C@@H]1C[C@H]1[C@@H]3CC=C4C[C@@H](O)CC[C@]4(C)[C@H]3CC[C@@]12C | inactive | –
CC(=O)O[C@@H]1CC2C(C)(C)C(=O)C=C[C@]2(C)C2CC[C@@]3(C)[C@H](c4ccoc4)OC(=O)[C@H]4O[C@]43[C@@]21C (some centres undefined) | inactive | –
O=C(Nc1ccccc1C(=O)Nc1ccc(CCO)cc1)c1ccc([N+](=O)[O-])cc1 | inactive | –
CC(C)(F)CC(NC(c1ccc(-c2ccc(S(C)(=O)=O)cc2)cc1)C(F)(F)F)C(=O)NC1(C#N)CC1 (centres undefined) | inactive | –
CC(=O)Nc1nc(C)c(-c2nc(N3CCCC(O)C3)no2)s1 (centres undefined) | 13 µM (active) | –
CC1(C)CN(C(=O)c2ccc(-c3cccc4nc(NC(=O)C5CC5)nn34)cc2)C1 | inactive | –
CC(=O)C=C=C1C(C)(C)CC(O)CC1(C)O[C@@H]1O[C@H](CO[C@H]2OC[C@](O)(CO)[C@H]2O)[C@@H](O)[C@H](O)[C@H]1O (some centres undefined) | inactive | –
C=C1C(=O)OC2CC(C)C(CCC(C)O)=CCC12 (centres undefined) | inactive | –
CC/C(C)=C/C(=O)OC1C(OC2(C)CCC3C(C4C(C)CCC42)C3(C)C)OC(C)C(O)C1O (centres undefined) | inactive | –
Cc1[nH]c2ccccc2c1CCNC(=O)c1cccs1 | inactive | –
COc1cc(O)cc(/C=C/c2cccc(O)c2)c1 | inactive | –
CN1CCN(c2ccc(-c3cccc(CN4CCOCC4)c3)cc2NC(=O)c2c[nH]c(=O)cc2C(F)(F)F)CC1 | inactive | –

Structure (SMILES) | Potency | outcome
C=C1C(=O)O[C@@H]2[C@H]1CCC(C)=C(CCC(=O)O)[C@@]2(C)O | inactive | –
Cc1c(F)ccc(C(=O)Nc2cc([N+](=O)[O-])ccc2N2CCN(C)CC2)c1Cl | inactive | –
CC(C)(CO)c1cc2cc(NC(=O)C3(c4ccc5c(c4)OC(F)(F)O5)CC3)c(F)cc2n1CC(O)CO (centres undefined) | inactive | –
CCN1CCN(Cc2ccc(NC(=O)c3ccc(C)c(Oc4ccnc5[nH]ccc45)c3)cc2C(F)(F)F)CC1 | 16.4 µM (active) | –
NC(=O)c1nc(Nc2ccccc2)sc1NC(=O)C1CCCCC1 | inactive | –
COc1ccc(C(=O)O[C@H]2C=COC=C3C=C4C(=O)N(C)C(=S)C(=O)N4[C@@H]32)cc1Oc1cc(C=O)ccc1O | inactive | –
Cn1ncnc1[C@@H]1c2n[nH]c(=O)c3cc(F)cc(c23)N[C@H]1c1ccc(F)cc1 | inactive | –
CCC(C)C(=O)OC12C(OC(C)=O)C(C)C3(O)C(C=C(CO)CC4(O)C(=O)C(C)=CC43)C1C2(C)C (centres undefined) | inactive | –
CC(=O)O[C@@H]1CC[C@@]2(C)C(CC[C@]3(C)C2[C@H](O)C=C2[C@H]4[C@@H](C)[C@H](C)CC[C@]4(C)CC[C@]23C)[C@@]1(C)C(=O)O (some centres undefined) | inactive | –
C=CC(=O)Nc1cccc(Nc2nc(Nc3ccc(OCCOC)cc3)ncc2F)c1 | 11.6 µM (active) | –
COc1cccc(OCCCN)c1-c1cc(Nc2cnc(C#N)cn2)n[nH]1 | 0.146 µM (active) | –
CNc1nc(Nc2ccc(C(=O)N3CCOCC3)cc2OC)nc2[nH]cc(Cl)c12 | 7.31 µM (active) | –
COC1CC(O[C@H]2CC[C@]3(C)C4CC[C@@]5(C)C(=O)[C@]4(CC[C@@H]3C2)CC[C@@H]5C2=CC(=O)OC2)OC(C)C1OC1OC(COC2OC(CO)C(O)C(O)C2O)C(O)C(O)C1O (some centres undefined) | 3.48 µM (active) | –
C=C1[C@H]2CC[C@H](C(=O)O)[C@@]23CC[C@H](C3)C1(C)C | inactive | –
COc1cc(F)c(C(C)C)cc1-c1ccc(C(F)(F)F)cc1CN1C(=O)OC(c2cc(C(F)(F)F)cc(C(F)(F)F)c2)C1C (centres undefined) | inactive | –
O=c1cc(N2CCN(c3cccc(C(F)(F)F)c3)CC2)[nH]c(=O)n1C1CCCCC1 | inactive | –
C[C@@H]1O[C@@H](O[C@H]2CC[C@@]3(C)C(CC[C@]4(C)C3CC=C3[C@@H]5CC(C)(C)CC[C@]5(C(=O)O[C@@H]5O[C@H](CO)[C@@H](O)[C@H](O)[C@H]5O)CC[C@]34C)[C@]2(C)CO)[C@H](O)[C@H](O[C@@H]2O[C@H](CO)[C@@H](O)[C@H](O)[C@H]2O)[C@H]1O (some centres undefined) | – | inactive [at 9.29 µM]
C=C(C)C1CCC2(C(=O)O)CCC3(C)C(CCC4C5(C)C(C=O)C(O)C(C)(C)C5CCC43C)C12 (centres undefined) | inactive | –
CC(CCC1(O)OC2CC3C4CC=C5C[C@@H](O[C@@H]6O[C@H](CO)[C@@H](O[C@@H]7O[C@@H](C)[C@H](O)[C@@H](O)[C@H]7O)[C@H](O)[C@H]6O[C@@H]6O[C@@H](C)[C@H](O)[C@@H](O)[C@H]6O)CC[C@]5(C)C4CC[C@]3(C)[C@@]2(O)[C@@H]1C)CO[C@@H]1O[C@H](CO)[C@@H](O)[C@H](O)[C@H]1O (some centres undefined) | – | inactive [at 9.29 µM]
